Bioassay records: PubChem, Sanford-Burnham Center for Chemical Genomics
CYP2C19 act = increases human CYP2C19 enzyme activity; activation factor at 5 µM; 96,000 tested, under 10 active; recombinant CYP2C19, luciferin-H EGE luminescence; active compounds read high; 0 = fully inhibited enzyme, 1 = untreated enzyme; P33261;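 active means activation factor of at least 2 at 5 µM in the primary screen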;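 further: 0 = wells with 2.5 mM tranylcypromine and 1 = vehicle-only wells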
CYP2C9 act = CYP2C9 (human) activation; recombinant CYP2C9, luciferin-H conversion, luminescence; active compounds read high; factor 1 = untreated enzyme, 0 = blocked; activation factor at 5 µM; actives 1.4% (n = 96,000); AID 1024;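 active means activation factor of 2 or more for CYP2C9 at a 5 µM dose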;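 further: 0 = sulfaphenazole-blocked wells and 1 = vehicle-only wells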
Target sequence (P11712 whole entry, looked up): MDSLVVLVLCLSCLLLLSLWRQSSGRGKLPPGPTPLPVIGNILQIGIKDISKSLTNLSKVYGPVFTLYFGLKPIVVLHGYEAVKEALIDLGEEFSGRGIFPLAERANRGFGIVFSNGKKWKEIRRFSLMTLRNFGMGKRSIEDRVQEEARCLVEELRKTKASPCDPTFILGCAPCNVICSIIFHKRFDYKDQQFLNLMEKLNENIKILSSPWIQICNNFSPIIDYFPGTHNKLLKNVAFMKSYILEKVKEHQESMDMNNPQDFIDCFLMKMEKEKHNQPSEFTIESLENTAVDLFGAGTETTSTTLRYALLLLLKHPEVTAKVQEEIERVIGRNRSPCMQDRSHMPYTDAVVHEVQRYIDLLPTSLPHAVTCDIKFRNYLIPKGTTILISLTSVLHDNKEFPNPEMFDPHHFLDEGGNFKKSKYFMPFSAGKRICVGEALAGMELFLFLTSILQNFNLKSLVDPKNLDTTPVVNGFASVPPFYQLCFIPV
CYP2C19 inh = blocks human cytochrome P450 2C19; AID 778; P33261; inhibition, % at 5 µM; actives 21% (n = 96,000); CYP2C19 Supersomes, luciferin-H EGE luminescence, 30 min;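 active means CYP2C19 inhibition above a set limit at 5 µM in the primary screen, cut at about 50% in these data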;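 further: plate controls were negative control wells for no effect and 2.5 mM tranylcypromine positive control for full effect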
CYP2C9 inhib = human CYP2C9 inhibition; P11712; CYP2C9 Supersomes, luciferin-H conversion, luminescence; inhibition, % at 5 µM; actives 20% (n = 96,000); AID 777;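 active means blocking of liver enzyme CYP2C9 beyond about 50% at 5 µM, limit read from the data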
CD11b adhes inh = CD11b/CD18-fibrinogen binding inhibition | P05107+P11215 | K562 CD11b/CD18 adhesion to fibrinogen, ATPlite luminescence; Mn2+ added to activate the integrin | inhibition, % at 10 µM | actives 0.54% (n = 93,000) | AID 1497;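 active means primary inhibition of 50% or more at 10 µM, then 40% or more on retest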
Mac1 fbg enh = increases human CD11b/CD18 adhesion to fibrinogen; P05107+P11215; K562 CD11b/CD18 adhesion to fibrinogen, ATPlite luminescence; activation, % at 10 µM; actives 0.07% (n = 93,000); AID 1499;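 active means 10 µM primary screen giving 50% or more activity, confirmed by 40% or more on retest at that dose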
Numbers without * were called inactive; . = not tested or not shown. An excerpt weighted towards active compounds, which were near 28% of everything screened.

SMILES	CYP2C19 act	CYP2C9 act	CYP2C19 inh	CYP2C9 inhib	CD11b adhes inh	Mac1 fbg enh
Cc1cc(C)nc(N2CCCC(C(=O)NC(C)CCc3ccco3)C2)n1 (centres undefined)	0.3	0.4	73.9*	58.7*	-3.8	-5.0
CCOC(=O)C(NC(=O)OC(C)C)(Nc1nccs1)C(F)(F)F (centres undefined)	0.4	1.1	55.3*	-6.1	-18.4	0.7
Cc1ccc(NC(=S)NNC(=O)c2nn(C)cc2Cl)cc1	0.6	0.9	40.8	8.9	.	.
CC(C)CCNC(=O)CN(Cc1ccc2c(c1)OCO2)C(=O)CCC(=O)Nc1ccccn1	0.9	0.7	12.5	34.4	6.0	0.6
O=C(Nc1ccc(Cl)c(Cl)c1)N(Cc1cccnc1)Cc1ccco1	0	0	99.0*	99.6*	0.7	-0.7
CC(=O)c1ccc(OC(C)C)c(CN2CCCCC2)c1	1.1	1.1	-11.4	-8.6	-10.0	-3.9
COc1ccc(NC(=O)CSc2nc(N)c(C#N)cc2C#N)cc1	1.1	0.6	-6.3	41.0	11.5	-4.8
CC(=O)c1cccc(-n2nnnc2SCC(=O)N2CCCC2)c1	1.1	1.2	-10.8	-21.3	5.4	2.3
C/C(=N\NC(=O)COc1ccc([N+](=O)[O-])cc1)C(C)(C)C	0.8	0.9	22.6	8.2	.	.
Cc1csc(SCC(=O)c2ccc(S(=O)(=O)N3CCOCC3)cc2)n1	0.5	0.6	47.6	39.9	0.4	0.6
Cc1csc(/C(=N\O)c2csc(C)n2)n1	1.1	1	-6.0	-0.5	-6.7	2.6
O=c1ccc(Oc2nc(N3CCOCC3)nc(N3CCOCC3)n2)nn1-c1ccccc1	0.7	0.6	33.0	41.6	8.0	-2.5
CC(=O)Nc1ccc(S(=O)(=O)N2CCN(c3cccc(C)c3C)CC2)cc1	0.6	0.2	40.3	75.4*	-0.1	0.5
O=C(CCn1c(=O)c2ccccc2n(CC(=O)NC2CCCC2)c1=O)NCCc1ccc(Cl)cc1	0.5	0.3	54.7*	69.0*	-0.7	6.7
c1ccc2c(-c3ccncc3)c[nH]c2c1	0.1	0.1	85.3*	93.4*	-13.7	-4.8
O=C(COc1cccc(Cl)c1)NNC(=S)Nc1ccccc1	.	.	.	.	1.6	9.9
CC(C)N(Cc1nc(-c2ccc(Cl)cc2)no1)C(=O)C12CC3CC(CC(C3)C1)C2	1	1	1.6	4.0	-14.1	3.5
CCOc1cc(S(=O)(=O)N(CC)CC)ccc1F	0.1	2.3*	94.8*	-131.5	3.0	10.7
CCC(CO)[n+]1c(C)cc(/C=C2\Sc3ccccc3N2Cc2ccccc2)cc1C (centres undefined)	.	.	.	.	103.0*	-6.6
CCOC(=O)CSC1=C(C#N)C(c2ccccc2OCC)C(C#N)C(=O)N1 (centres undefined)	0.2	0.2	82.6*	77.6*	18.8	3.2
O=C(Cc1ccc(F)cc1)Nc1ccccc1Sc1ccccc1	.	.	.	.	10.5	-7.6
Cn1c(=O)c2c(nc(N3CCN(Cc4ccccc4)CC3)n2CCCc2ccccc2)n(C)c1=O	0.3	0.7	68.1*	30.7	4.9	-0.3
CCc1nnc(NC(=O)CSc2nnc(C)n2CC2CCCO2)s1 (centres undefined)	1.2	1.1	-18.8	-8.5	-1.6	-3.6
CCOC(=O)C(CC)n1cnc2c(oc3ccccc32)c1=O (centres undefined)	0.9	0.8	14.0	19.5	.	.
Cc1cc2cc(CN(C(=O)C3CC3)C3CCCC3)c3nnnn3c2cc1C	0	0.3	95.6*	71.6*	-9.9	1.5
Cc1cc(C)n2nc(SCc3cc(=O)oc4cc(O)ccc34)nc2n1	1.1	0.8	-14.5	19.6	1.4	27.7
COC(=O)c1sc(NC(=O)CSc2nc3cccnc3n2C2CCCCC2)nc1C	0.3	0.2	72.7*	83.8*	20.7	15.8
CCOC(=O)c1cc(C)n(CCc2ccccc2)c1C	0.9	0.7	7.7	34.3	4.8	8.4
Cn1c(=O)[nH]c(=O)c2c1nc(N1CCN(Cc3ccccc3)CC1)n2CCCc1ccccc1	0.1	0.7	87.6*	31.3	7.8	-3.9
